Experimental data as given in PubChem BioAssay (Tox21).
Inconclusive results are not listed. Calls of active or inactive are those of the source. The call rests on the fitted dose curve.

Tests used:
[1] = target: Acetylcholinesterase (Homo sapiens) (UniProt P22303); experiment: Acetylcholinesterase (AChE) small molecule antagonists: colormetric cell-based qHTS assay (AID 1347395); further: nearly all actives have a fitted effect of over 30% in size
Summary of the method: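 In this cell-based qHTS, attached SH-SY5Y cells were treated with test chemicals for 30 min, after which acetylthiocholine hydrolysis was followed by DTNB colour development over 90 min at 37 C.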

[2] = target: Acetylcholinesterase (Homo sapiens) (UniProt P22303); experiment: Acetylcholinesterase (AChE) small molecule antagonists: enzyme-based qHTS assay (AID 1347397); conditions: Potency: AChE enzyme activity inhibition; outcome: AChE enzyme activity inhibition; further: nearly all actives have a fitted effect of over 55% in size
Summary of the method: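 Colorimetric DTNB read-out of thiocholine released from acetylthiocholine by recombinant human AChE (50 mU/mL as dispensed). Compounds were preincubated 30 min at RT before substrate/DTNB addition, with a 10 min RT reaction.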

[3] = target: Acetylcholinesterase (Homo sapiens) (UniProt P22303); experiment: Acetylcholinesterase (AChE) small molecule antagonists: fluorescence cell-based qHTS assay (AID 1347398); conditions: Potency: AChE activity; outcome: AChE activity; further: nearly all actives have a fitted effect of over 50% in size
Summary of the method: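 SH-SY5Y, 2,000 cells/well, attached overnight; cmpd 30 min 37 C; acetylthiocholine/Thiolite Green cocktail 40 min RT; fluorescence Ex/Em 490/520 nm.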

[4] = target: Acetylcholinesterase (Homo sapiens) (UniProt P22303); experiment: Acetylcholinesterase (AChE) small molecule antagonists: enzyme-based qHTS assay with human liver microsomes (AID 1347399); conditions: Potency: qHTS inhibition; outcome: qHTS inhibition; further: nearly all actives have a fitted effect of over 60% in size
Summary of the method: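 Recombinant human AChE (50 mU/mL in the enzyme mix) and human liver microsomes (0.25 mg/mL final) were preincubated with compound and NADPH (0.25 mg/mL final) for 30 min at 37 C. Acetylthiocholine/DTNB was then added; thiocholine was read colorimetrically after 10 min at room temperature.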
On the % scale 0 is the no-effect control and ±100 the full control effect.

Acetylcholinesterase (Homo sapiens), sequence (P22303 whole entry, looked up): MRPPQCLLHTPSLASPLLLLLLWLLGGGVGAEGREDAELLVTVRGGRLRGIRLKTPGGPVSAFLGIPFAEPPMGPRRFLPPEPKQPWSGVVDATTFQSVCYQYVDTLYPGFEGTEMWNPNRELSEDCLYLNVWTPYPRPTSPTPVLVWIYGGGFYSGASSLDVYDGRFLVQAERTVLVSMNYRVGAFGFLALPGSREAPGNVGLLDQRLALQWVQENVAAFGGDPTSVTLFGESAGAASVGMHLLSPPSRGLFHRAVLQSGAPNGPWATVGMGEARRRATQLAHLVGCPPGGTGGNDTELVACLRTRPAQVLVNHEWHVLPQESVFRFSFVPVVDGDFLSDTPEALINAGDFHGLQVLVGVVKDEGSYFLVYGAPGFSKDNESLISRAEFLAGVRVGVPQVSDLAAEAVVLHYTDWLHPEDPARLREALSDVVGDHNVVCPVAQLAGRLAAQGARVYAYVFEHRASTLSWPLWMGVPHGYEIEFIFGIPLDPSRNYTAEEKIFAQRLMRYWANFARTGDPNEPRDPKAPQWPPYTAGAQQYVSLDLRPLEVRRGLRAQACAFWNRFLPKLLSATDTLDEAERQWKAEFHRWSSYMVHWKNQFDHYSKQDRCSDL

CCOC(=O)[C@H](O)[C@@H](O)C(=O)OCC
inactive: Potency [1] | Potency [2] | Potency [3] | Potency [4]

CC1(C)O[C@@H]2C[C@H]3[C@@H]4C[C@H](F)C5=CC(=O)C=C[C@]5(C)[C@@]4(F)[C@@H](O)C[C@]3(C)[C@]2(C(=O)CO)O1
inactive: Potency [1] | Potency [2] | Potency [3] | Potency [4]

C/C=C(\C)C(=O)OCCc1ccccc1
inactive: Potency [1] | Potency [2] | Potency [3] | Potency [4]

S=C(S)NCCNC(=S)S
inactive: Potency [1] | Potency [2] | Potency [3] | Potency [4]

CC(O)(c1ccc(Cl)cc1)c1ccc(Cl)cc1
inactive: Potency [1] | Potency [2] | Potency [3] | Potency [4]

CC(C)CC(=O)OCc1ccccc1
inactive: Potency [1] | Potency [2] | Potency [3] | Potency [4]

CCCCOCCOCCO
inactive: Potency [1] | Potency [2] | Potency [3] | Potency [4]

Cc1cc(=O)[nH]c(=O)[nH]1
inactive: Potency [1] | Potency [2] | Potency [3] | Potency [4]

CC(C)(CC(=O)O)C(=O)O
inactive: Potency [1] | Potency [2] | Potency [3] | Potency [4]

CC(=O)NNC(C)=O
inactive: Potency [1] | Potency [2] | Potency [3] | Potency [4]

CCc1nccnc1CC
inactive: activity, negative = inhibition [1] 2.95% [at 23.6 µM] | activity change, negative = inhibition [2] -0.515% [at 23.6 µM] | activity change, negative = inhibition [3] 3.3% [at 23.8 µM] | activity change, negative = inhibition [4] 0.443% [at 23.6 µM]

CC(COCCO)OCCO (stereo not given)
inactive: Potency [1] | Potency [2] | Potency [3] | Potency [4]

C[Si]1(C)N[Si](C)(C)N[Si](C)(C)N1
inactive: Potency [1] | Potency [2] | Potency [3] | Potency [4]

CCCCC(CC)COC(=O)CC(C(=O)OCC(CC)CCCC)S(=O)(=O)O (stereo not given)
inactive: Potency [1] | Potency [2] | Potency [3] | Potency [4]

Cc1ccccc1CCO
inactive: Potency [1] | Potency [2] | Potency [3] | Potency [4]

CCCCOCCOCCOCCO
inactive: Potency [1] | Potency [2] | Potency [3] | Potency [4]

Nc1ncnc(Nc2ccccc2)n1
inactive: Potency [1] | Potency [2] | Potency [3] | Potency [4]

CC(C(=O)O)c1cccc(Oc2ccccc2)c1 (stereo not given)
inactive: Potency [1] | Potency [2] | Potency [3] | Potency [4]

CCOC(=O)C1=C(C)NC(C)=C(C(=O)OC)C1c1cccc([N+](=O)[O-])c1 (stereo not given)
inactive: Potency [1] | Potency [2] | Potency [3] | Potency [4]

C=COCCOCCOC=C
inactive: Potency [1] | Potency [2] | Potency [3] | Potency [4]

NC(=S)NNC(N)=S
inactive: Potency [1] | Potency [2] | Potency [3] | Potency [4]

CCCCN(CCC(=O)OCC)C(C)=O
inactive: Potency [1] | Potency [2] | Potency [3] | Potency [4]

O=c1cc[nH]c(=S)[nH]1
inactive: Potency [1] | Potency [2] | Potency [3] | Potency [4]

BrCc1cccc(Oc2ccccc2)c1
inactive: Potency [1] | Potency [2] | Potency [3] | Potency [4]

COc1ccc2nc(N)sc2c1
inactive: Potency [1] | Potency [2] | Potency [3] | Potency [4]

NC(=O)c1nc(-c2cccc(-c3cc(F)ccc3OCC(F)(F)C(F)(F)F)c2)n[nH]1
inactive: Potency [1] | Potency [2] | Potency [3] | Potency [4]

CCCN(CCC)C(=O)SCC
inactive: Potency [1] | Potency [2] | Potency [3] | Potency [4]

CNC(=O)NC
inactive: Potency [1] | Potency [2] | Potency [3] | Potency [4]

COc1cc(CCC(C)=O)ccc1O
inactive: Potency [1] | Potency [2] | Potency [3] | Potency [4]

O=C1c2ccccc2C(=O)C1c1ccc(Br)cc1
inactive: Potency [1] | Potency [2] | Potency [3] | Potency [4]
